KB-3-1 cytotox: KB-3-1 parental cell cytotoxicity; AID 1347075; Potency, µM (top dose mostly 46.1 µM), most hits filed as cytotoxic; KB-3-1 viability, CellTiter-Glo ATP luminescence, 72 h; actives 1.4% (n = 400,000); further: on the % scale 0 is the no-effect control and ±100 the full control effect; nearly all actives have a fitted effect of over 60% in size
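KB-3-1 parental drug-naive adenocarcinoma cells in DMEM/10% FBS, incubated 72 h at 37 C with pin-transferred compounds across a concentration series. Viability by CellTiter-Glo luminescence; concentration-response curves fitted after normalization.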
SW480 rerep: induces DNA re-replication in SW480 colon adenocarcinoma cells; actives 1.8% (n = 340,000); AID 624297; Potency, µM (highest dose often 46.1 µM), for the others: top-dose re-replication activation, actives largely listed as activators; SW480 DNA re-replication, Hoechst DNA content imaging, 48 h; further: % of control where 0% means no effect; nearly all actives have a fitted effect of over 55% in size
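Readout is total intensity of Hoechst-stained nuclei, excited at 405 nm and collected at 500-530 nm. Compound treatment lasted 48 hr at 37 C in 5% CO2 before staining.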
MCF10A rereplic: induces DNA re-replication in MCF 10a normal breast cells. MCF 10A DNA re-replication, Hoechst nuclear intensity, 48 h. Potency, µM (series often up to 46.1 µM), without a hit: at the top dose activity, positive = re-replication, actives largely listed as activators. actives 2.9% (n = 350,000); further: % of control where 0% means no effect; nearly all actives have a fitted effect of over 50% in size
KB-V1 MDR tox: KB-V1 MDR subline cytotoxicity. KB-V1 MDR cells viability, CellTiter-Glo, 72 h. Potency, µM (top dose mostly 46.1 µM), usual class: cytotoxic. actives 3.4% (n = 400,000); further: on the % scale 0 is the no-effect control and ±100 the full control effect; nearly all actives have a fitted effect of over 60% in size
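Compound-treated KB-V1 multidrug-resistant cells, 72 h, 37 degrees C; viability by CellTiter-Glo. Fitted qHTS curves give the values.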
ELG1 repair inh: blocks ELG1-dependent DNA repair in HEK293T cells; HEK293T ELG1-luciferase reporter, luminescence, 16 h; DNA damage induced by 5-fluorouridine; Potency, µM (titrated, usually from 46.1 µM), for inactives: top-dose activity change, negative = inhibition, actives largely listed as inhibitors; actives 2.3% (n = 330,000); AID 504467; further: on the % scale 0 is the no-effect control and ±100 the full control effect; nearly all actives have a fitted effect of over 55% in size
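Cells (2,000 per well) received 5-fluorouridine plus test compound or DMSO and were incubated 16 hr at 37 °C, 5% CO2. Luciferase activity was read by luminescence 30 min after ONE-Glo addition; signal suppression marked inhibition of damage-induced ELG1 function.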
Starred values were filed as active, the others as inactive; [ ] = dose if it differs, or a comment. In the library only some 8.2% were active in any assay of this set; here they are far more common. The call rests on the fitted dose curve; in most records, active means well fitted curve in the direction sought with a large enough effect; inconclusive means small, poorly fitted or top-dose-only effect, or another doubt; inactive means no such curve, though single readings can be large; an effect the other way counts as inactive or inconclusive. Potency means the concentration at half of the fitted maximal effect.

What do the screens show for `COc1ccccc1N(C)S(=O)(=O)c1ccc(Cl)c(C(=O)NCc2cccnc2)c1`?
KB-3-1 cytotox: inactive; SW480 rerep: -5%; MCF10A rereplic: 5%; KB-V1 MDR tox: inactive; ELG1 repair inh: 7%

How did CS(=O)(=O)N(CC(=O)N1CCN(c2cccc(Cl)c2)CC1)C1CCCCC1 do in these assays?
KB-3-1 cytotox: inactive; SW480 rerep: -1%; MCF10A rereplic: 2%; KB-V1 MDR tox: inconclusive; ELG1 repair inh: -7%

How did COC1C(O)C(O)C(O)C(O)C1O (centres undefined) do in these assays?
KB-3-1 cytotox: inactive; SW480 rerep: -3%; MCF10A rereplic: -52%; KB-V1 MDR tox: inactive

What do the screens show for `CCCC(=O)N1CCC1(C)C(=O)Nc1ccc2nccnc2c1` (centres undefined)?
KB-3-1 cytotox: inactive; KB-V1 MDR tox: inactive

What do the screens show for `COc1ccc(C(NC(C)=O)c2cc(Cl)c3cccnc3c2O)cc1OC` (centres undefined)?
KB-3-1 cytotox: inconclusive; SW480 rerep: 1.6µM*; MCF10A rereplic: inconclusive; KB-V1 MDR tox: inactive; ELG1 repair inh: inconclusive

How did CCOCCN1CCN(c2c(C)c(C)nc3cc(-c4cc(OC)cc(OC)c4)nn23)CC1 do in these assays?
KB-3-1 cytotox: inactive; SW480 rerep: 7%; MCF10A rereplic: 0%; KB-V1 MDR tox: inactive; ELG1 repair inh: 16µM*

How did CCS(=O)(=O)c1ccc(C=NNc2nc3ccccc3o2)cc1 do in these assays?
KB-3-1 cytotox: inactive; SW480 rerep: -3%; MCF10A rereplic: 2%; KB-V1 MDR tox: 18µM*

How did O=C(Nc1ccccn1)c1ccc([N+](=O)[O-])o1 do in these assays?
KB-3-1 cytotox: inconclusive; SW480 rerep: inconclusive; MCF10A rereplic: 9.2µM*; KB-V1 MDR tox: inconclusive; ELG1 repair inh: -25%

What do the screens show for `CC(=O)Nc1ccc2nc(-c3ccncc3)[nH]c2c1`?
KB-3-1 cytotox: inactive; SW480 rerep: -11%; MCF10A rereplic: -3%; KB-V1 MDR tox: inactive; ELG1 repair inh: inconclusive

How did O=C(O)CCc1c2ccc(=O)c(O)c-2oc2c(O)c(O)ccc12 do in these assays?
KB-3-1 cytotox: inactive; KB-V1 MDR tox: inactive

Results for Cc1cccc(Cc2c(C)nc3c(-c4ccccc4)c(C)[nH]n3c2=O)c1 ?
KB-3-1 cytotox: 10µM*; KB-V1 MDR tox: inactive

How did Cc1ccccc1OCc1nc(-c2ccc(NC(=O)c3ccco3)cc2)no1 do in these assays?
KB-3-1 cytotox: inactive; SW480 rerep: 0%; MCF10A rereplic: inconclusive; KB-V1 MDR tox: inactive; ELG1 repair inh: inconclusive

How did O=C(CN1C(=O)COc2ccc(Cl)cc21)Nc1ccc(F)cc1 do in these assays?
KB-3-1 cytotox: inactive; KB-V1 MDR tox: inactive

How did O=C(/C=C/c1ccccc1)N1CCC(c2ccccc2)C1 (centres undefined) do in these assays?
KB-3-1 cytotox: inactive; SW480 rerep: -32%; MCF10A rereplic: -8%; KB-V1 MDR tox: 21µM*; ELG1 repair inh: inconclusive

How did CC(C)(C)c1ccc(S(=O)(=O)N2CCC(c3nc4ccc(Cl)cc4[nH]3)CC2)cc1 do in these assays?
KB-3-1 cytotox: inactive; SW480 rerep: 0%; MCF10A rereplic: inconclusive; KB-V1 MDR tox: inconclusive; ELG1 repair inh: 21µM*

What do the screens show for `COC(=O)C1CCN(C(=O)c2oc3c(Cl)cc(C)cc3c2C)CC1`?
KB-3-1 cytotox: inactive; SW480 rerep: -5%; MCF10A rereplic: 5%; KB-V1 MDR tox: inactive; ELG1 repair inh: inconclusive

How did O=S1(=O)N[C@@H](Cc2ccccc2)COc2cccc(N3CCSCC3)c21 do in these assays?
KB-3-1 cytotox: inactive; KB-V1 MDR tox: inactive

What do the screens show for `Cc1nc2cc(NC(=O)c3cccc(S(C)(=O)=O)c3)ccc2o1`?
KB-3-1 cytotox: inactive; SW480 rerep: 1%; MCF10A rereplic: 1%; KB-V1 MDR tox: inactive; ELG1 repair inh: inconclusive

How did Cn1c(CS(=O)Cc2c(Cl)cccc2Cl)nnc1SCc1c(Cl)cccc1Cl (centres undefined) do in these assays?
KB-3-1 cytotox: inactive; SW480 rerep: 6%; MCF10A rereplic: 22%; KB-V1 MDR tox: 5.8µM*; ELG1 repair inh: inconclusive

How did Cn1c(=O)c2c(nc(NCc3ccc4c(c3)OCO4)n2Cc2ccccc2F)n(C)c1=O do in these assays?
KB-3-1 cytotox: inconclusive; SW480 rerep: 1%; MCF10A rereplic: 1%; KB-V1 MDR tox: inconclusive; ELG1 repair inh: inconclusive

What do the screens show for `CCCCn1c(N)c(N(CC)C(=O)c2cc(S(=O)(=O)N3CCCCCC3)ccc2OC)c(=O)[nH]c1=O`?
KB-3-1 cytotox: inactive; SW480 rerep: -5%; MCF10A rereplic: -2%; KB-V1 MDR tox: inactive; ELG1 repair inh: 15%

How did CC1(C)N=C(N)N=C(N)N1c1cccc(CC(=O)Nc2ccccc2)c1 do in these assays?
KB-3-1 cytotox: inactive; KB-V1 MDR tox: inactive

What do the screens show for `FC(F)(F)c1nnc2c(Sc3ccc(Cl)cc3)nc3ccccc3n12`?
KB-3-1 cytotox: 3.7µM*; SW480 rerep: inconclusive; MCF10A rereplic: 472%[0.0737 µM]; KB-V1 MDR tox: inconclusive; ELG1 repair inh: -26%

What do the screens show for `Cc1onc(-c2c(F)cccc2Cl)c1C(=O)Nc1cccc2nsnc12`?
KB-3-1 cytotox: 18µM*; SW480 rerep: 16µM*; MCF10A rereplic: inconclusive; KB-V1 MDR tox: 18µM*; ELG1 repair inh: 13%

How did Fc1ccc(-n2nnnc2-c2cnc(-c3cccs3)nc2C(F)(F)F)cc1 do in these assays?
KB-3-1 cytotox: inconclusive; SW480 rerep: inconclusive; MCF10A rereplic: 15µM*; KB-V1 MDR tox: 23µM*; ELG1 repair inh: 21µM*

What do the screens show for `CC(C)=C(NC(=O)c1ccccc1)C(=O)N1CCOCC1`?
KB-3-1 cytotox: inactive; SW480 rerep: -5%; MCF10A rereplic: 1%; KB-V1 MDR tox: inactive; ELG1 repair inh: -3%

What do the screens show for `Cc1cc(C)c2c(=O)[nH]c(=O)n(Cc3ccccc3)c2n1`?
KB-3-1 cytotox: inactive; SW480 rerep: -9%; MCF10A rereplic: 27%; KB-V1 MDR tox: 13µM*; ELG1 repair inh: inconclusive

How did COc1ccc(-n2cnnc2SCC(=O)NC2CCCCC2)cc1 do in these assays?
KB-3-1 cytotox: inactive; SW480 rerep: 3%; MCF10A rereplic: 1%; KB-V1 MDR tox: 23µM*; ELG1 repair inh: -8%

How did CCC(c1nnnn1-c1c(C)cccc1C)N1CCCN(Cc2ccc(F)cc2)CC1 (centres undefined) do in these assays?
KB-3-1 cytotox: inactive; KB-V1 MDR tox: inconclusive

How did CCS(=O)(=O)c1ccc(N=Nc2ccc(O)c3ncccc23)c(OC)c1 do in these assays?
KB-3-1 cytotox: 15µM*; SW480 rerep: 4.6µM*; MCF10A rereplic: inconclusive; KB-V1 MDR tox: inconclusive; ELG1 repair inh: inconclusive

Bioassay records deposited in PubChem BioAssay by National Center for Advancing Translational Sciences (NCATS).
